As usually defined, the AC50 is the midpoint of the concentration-response curve, whichever way the signal moves.

This is an account of results in PubChem BioAssay (EPA / NIEHS).

Several values for one entry are separate records, joined by “and”; a condition that tells them apart may be missing. Equal entries are not always repeated. Inconclusive results are not listed. The source holds several records for some structures; these can differ, active in one and inactive in another. Activity calls are given as the source filed them. The calls were made as follows, unless noted: active = hit-call score of the fitted dose curve at least 0.9, where 1 is the maximum; inactive = score below 0.9.

The target of experiment [1] is human Thyroid Receptor alpha (THRa1), THRA (gene 7067) (UniProt P10827). The experiment in a line: ATG_THRa1_TRANS: Attagene TRANS-FACTORIAL HepG2 Assay for human Thyroid Receptor alpha (THRa1) (AID 2283014; active = hit-call score of the fitted dose curve at least 0.9, where 1 is the maximum). The gist of the method: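 Transient HepG2 transfection, NR-Gal4 chimera driving GAL4-UAS reporters; 24 h compound exposure; total RNA, oligo(dT) RT, PCR, fluorescent primer extension, capillary electrophoresis. Upward direction vs DMSO control.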

Read-out in experiment [2]: E-selectin (Homo sapiens) (UniProt P16581)
The experiment in a line: BSK_3C_Eselectin: BioMAP Diversity Plus: 3C Assay for Eselectin Biomarker Activity (AID 2283015).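 As to outcome: cell surface E-selectin protein quantified by ELISA 24 h after dosing.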 The conditions noted are these: primary human endothelial cells (HUVEC); actives raise or lower the signal. The method in brief:
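HUVEC, 3C stimulation; compound exposure 24 h; E-selectin by ELISA; gain- or loss-of-signal fitted bidirectionally vs DMSO baseline.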

Read-out in experiment [3]: Interleukin-1 alpha (IL1a), IL1A (gene 3552)
The experiment in a line: BSK_BE3C_IL1a: BioMAP Diversity Plus: BE3C Assay for Interleukin-1 alpha (IL1a) Biomarker Activity (AID 2283016). The settings on record: primary human bronchial epithelial cells; actives raise or lower the signal. The gist of the method: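 Signal from IL-1a ELISA, taken 24 h after chemical dosing of human bronchial epithelial cells, is compared with DMSO as baseline using bidirectional curve fitting.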

Read-out in experiment [4]: Monocyte Chemoattractant Protein-1 (MCP1), CCL2 (gene 6347)
The experiment in a line: BSK_3C_MCP1: BioMAP Diversity Plus: 3C Assay for Monocyte Chemoattractant Protein-1 (MCP1) Biomarker Activity (AID 2283017). The conditions noted are these: primary human endothelial cells (HUVEC); actives raise or lower the signal. The method in brief:
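HUVEC, 3C system; 24 h chemical exposure; MCP-1 by ELISA; bidirectional curve fit vs DMSO baseline.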

Read-out in experiment [5]: Monocyte Chemoattractant Protein-1 (MCP1), CCL2 (gene 6347)
The experiment in a line: BSK_4H_MCP1: BioMAP Diversity Plus: 4H Assay for Monocyte Chemoattractant Protein-1 (MCP1) Biomarker Activity (AID 2283018). The conditions noted are these: primary human endothelial cells (HUVEC); actives raise or lower the signal. The gist of the method:
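Endothelial cells from umbilical vein were treated with test chemical, then after 24 h MCP-1 levels were quantified by ELISA; endpoint values came from bidirectional fitting with DMSO as baseline of activity.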

Read-out in experiment [6]: Human Leukocyte Antigen - DR isotype (HLADR), HLA-DRA (gene 3122)
The experiment in a line: BSK_3C_HLADR: BioMAP Diversity Plus: 3C Assay for Human Leukocyte Antigen - DR isotype (HLADR) Biomarker Activity (AID 2283019).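 As to outcome: ELISA of cell-surface HLA-DR on HUVEC 24 h after dosing.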 The conditions noted are these: primary human endothelial cells (HUVEC); actives raise or lower the signal. The gist of the method: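 HUVEC, 3C stimulation, 24 h post-dose; HLA-DR by ELISA; bidirectional curve fit vs DMSO baseline; gain or loss of signal scored.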

Experiment [7] addresses human Retinoid X Receptor beta (RXRb), RXRB (gene 6257) (UniProt P28702). The experiment in a line: ATG_RXRb_TRANS: Attagene TRANS-FACTORIAL HepG2 Assay for human Retinoid X Receptor beta (RXRb) (AID 2283013; active = hit-call score of the fitted dose curve at least 0.9, where 1 is the maximum). The method in brief: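 Chimeric receptor-Gal4 activity was assessed in transiently transfected human HepG2 cells after 24 h exposure. Transcripts from GAL4-UAS reporters were quantified by fluorescent RT-PCR and capillary electrophoresis, with DMSO as negative control and baseline.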

The target in experiment [8] is Retinoic acid receptor RXR-alpha (Homo sapiens) (UniProt P19793). The experiment in a line: ATG_RXRa_TRANS: Attagene TRANS-FACTORIAL HepG2 Assay for human Retinoid X Receptor alpha (RXRa) (AID 2283012; active = hit-call score of the fitted dose curve at least 0.9, where 1 is the maximum). The gist of the method:
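Measures exogenous chimeric NR-GAL4 activity in transfected HepG2 liver cells after 24 h of dosing. Induced reporter mRNA was detected by RT-PCR with capillary electrophoresis, and gain of signal was analysed against DMSO.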

Sequence of Retinoic acid receptor RXR-alpha (Homo sapiens) (P19793 whole entry, looked up, the tested form may be a part): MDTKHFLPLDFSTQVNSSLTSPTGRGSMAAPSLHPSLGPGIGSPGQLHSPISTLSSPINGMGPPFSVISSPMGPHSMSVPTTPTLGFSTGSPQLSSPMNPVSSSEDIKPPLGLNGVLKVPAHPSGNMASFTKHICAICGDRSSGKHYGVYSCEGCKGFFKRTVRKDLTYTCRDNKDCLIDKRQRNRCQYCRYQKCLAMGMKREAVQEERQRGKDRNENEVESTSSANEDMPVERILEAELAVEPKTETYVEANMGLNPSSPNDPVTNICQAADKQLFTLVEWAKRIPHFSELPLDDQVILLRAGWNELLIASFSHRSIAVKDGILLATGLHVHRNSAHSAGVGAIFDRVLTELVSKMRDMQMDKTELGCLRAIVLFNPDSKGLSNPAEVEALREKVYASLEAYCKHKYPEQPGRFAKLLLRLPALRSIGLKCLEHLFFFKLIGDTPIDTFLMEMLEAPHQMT
Sequence of human Retinoid X Receptor beta (RXRb), RXRB (gene 6257) (P28702 whole entry, looked up, the tested form may be a part): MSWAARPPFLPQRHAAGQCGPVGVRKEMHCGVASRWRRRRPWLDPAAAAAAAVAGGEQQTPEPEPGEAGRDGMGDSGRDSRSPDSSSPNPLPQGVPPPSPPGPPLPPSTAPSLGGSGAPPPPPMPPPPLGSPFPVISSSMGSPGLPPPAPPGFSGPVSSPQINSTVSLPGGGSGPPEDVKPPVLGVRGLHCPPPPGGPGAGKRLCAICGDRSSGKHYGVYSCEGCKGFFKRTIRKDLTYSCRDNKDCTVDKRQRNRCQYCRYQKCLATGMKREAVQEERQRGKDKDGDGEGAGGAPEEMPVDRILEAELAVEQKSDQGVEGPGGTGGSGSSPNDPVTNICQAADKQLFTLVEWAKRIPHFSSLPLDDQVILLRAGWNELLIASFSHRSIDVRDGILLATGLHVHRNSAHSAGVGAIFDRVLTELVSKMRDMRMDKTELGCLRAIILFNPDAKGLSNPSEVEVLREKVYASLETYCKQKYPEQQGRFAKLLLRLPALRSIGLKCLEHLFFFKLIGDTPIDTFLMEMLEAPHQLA
Sequence of human Thyroid Receptor alpha (THRa1), THRA (gene 7067) (P10827 whole entry, looked up, the tested form may be a part): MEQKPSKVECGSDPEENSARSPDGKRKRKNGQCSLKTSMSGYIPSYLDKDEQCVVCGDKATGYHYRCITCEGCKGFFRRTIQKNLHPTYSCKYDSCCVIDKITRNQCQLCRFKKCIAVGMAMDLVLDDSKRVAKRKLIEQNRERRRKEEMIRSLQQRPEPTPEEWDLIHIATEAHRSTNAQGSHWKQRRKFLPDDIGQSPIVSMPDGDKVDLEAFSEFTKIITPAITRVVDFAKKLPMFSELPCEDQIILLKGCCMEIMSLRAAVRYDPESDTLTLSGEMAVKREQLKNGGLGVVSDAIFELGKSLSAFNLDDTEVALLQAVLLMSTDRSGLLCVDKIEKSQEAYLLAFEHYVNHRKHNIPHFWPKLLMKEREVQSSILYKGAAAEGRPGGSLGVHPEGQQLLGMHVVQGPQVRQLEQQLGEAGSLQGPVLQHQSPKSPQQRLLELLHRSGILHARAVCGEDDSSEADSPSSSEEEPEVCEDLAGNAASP
Sequence of E-selectin (Homo sapiens) (P16581 whole entry, looked up): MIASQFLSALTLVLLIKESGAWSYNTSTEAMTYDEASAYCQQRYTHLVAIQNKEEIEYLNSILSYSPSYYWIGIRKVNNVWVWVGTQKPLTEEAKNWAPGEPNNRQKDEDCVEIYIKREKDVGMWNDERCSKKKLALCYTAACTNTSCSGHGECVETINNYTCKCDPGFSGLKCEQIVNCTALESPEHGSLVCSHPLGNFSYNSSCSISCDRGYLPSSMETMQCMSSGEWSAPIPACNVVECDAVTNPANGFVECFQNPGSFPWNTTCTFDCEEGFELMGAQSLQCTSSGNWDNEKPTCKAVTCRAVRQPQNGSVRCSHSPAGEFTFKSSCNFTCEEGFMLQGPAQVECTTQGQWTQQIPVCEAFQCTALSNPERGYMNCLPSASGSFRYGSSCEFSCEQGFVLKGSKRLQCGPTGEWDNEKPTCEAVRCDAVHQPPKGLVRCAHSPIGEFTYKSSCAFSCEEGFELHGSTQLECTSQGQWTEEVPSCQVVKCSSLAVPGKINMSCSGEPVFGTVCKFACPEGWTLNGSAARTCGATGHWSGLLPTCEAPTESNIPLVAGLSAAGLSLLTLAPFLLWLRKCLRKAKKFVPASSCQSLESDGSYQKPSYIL

As to `NC(O)(C(F)(F)F)C(F)(F)F`, the result in experiment [1], in experiment [2], in experiment [3], in experiment [4], in experiment [5] and in experiment [6] was inactive.
`CCN(CC)c1ccc(C=O)c(O)c1`: the compound was classed as inactive in experiment [7], in experiment [2], in experiment [3], in experiment [4] and in experiment [5]. In addition, the AC50 in experiment [6] is 32.9 µM (active).
Take `CC(C)(C)c1cc(CCC(=O)NCCCCCCNC(=O)CCc2cc(C(C)(C)C)c(O)c(C(C)(C)C)c2)cc(C(C)(C)C)c1O`: the compound was classed as inactive in experiment [8], in experiment [2], in experiment [3], in experiment [4], in experiment [5] and in experiment [6].
In the case of `CCOC(=O)CC(=O)C(F)(F)C(F)(F)F`, the result in experiment [8], in experiment [2], in experiment [3], in experiment [4], in experiment [5] and in experiment [6] was inactive.
Consider `C[Si](Cl)(Cl)CCC(F)(F)C(F)(F)C(F)(F)C(F)(F)C(F)(F)C(F)(F)F`, for which the compound was classed as inactive in experiment [8], in experiment [2], in experiment [3], in experiment [4], in experiment [5] and in experiment [6].
Take `CCN(CC)c1ccc2c(c1)Oc1cc(N(CC)CC)ccc1C21OC(=O)c2ccccc21`: the result in experiment [2], in experiment [3] and in experiment [5] was inactive. Besides, the concentration at half-maximal activity (AC50) in experiment [4] and in experiment [6] was 10 µM (active) each time.
Turning to `CCN(CCO)S(=O)(=O)C(F)(F)C(F)(F)C(F)(F)C(F)(F)C(F)(F)C(F)(F)C(F)(F)C(F)(F)F`, the compound was classed as inactive in experiment [8], in experiment [1], in experiment [2] and in experiment [5]. Also, the AC50 in experiment [3] was 45.7 µM (active) and 19.5 µM (active); in experiment [4], 23.1 µM (active) and 9.73 µM (active); in experiment [6] it was 42.6 µM (active) and 20.2 µM (active).
`Brc1nc2ccccc2s1`: the outcome in experiment [8], in experiment [2], in experiment [3], in experiment [4], in experiment [5] and in experiment [6] was inactive.
Regarding `CCOC(C=C(C)CCC=C(C)C)OCC`, the call in experiment [8] was inactive. In addition, the AC50 was 32.8 µM (active) in experiment [2]; 3.97 µM (active) in experiment [3]; 32.1 µM (active) in experiment [4]; 30.4 µM (active) in experiment [5]; 35.4 µM (active) in experiment [6].
`OCC(F)(F)C(F)(F)C(F)(F)CO`: the outcome in experiment [8], in experiment [2], in experiment [3], in experiment [4], in experiment [5] and in experiment [6] was inactive.
On to `CC(C)=CCCC(C)O` (stereo unspecified), for which the compound was called inactive in experiment [7].
For the compound `O=S(=O)(OCC(F)(F)F)C(F)(F)C(F)(F)C(F)(F)C(F)(F)F`, the outcome in experiment [8], in experiment [2], in experiment [3], in experiment [4], in experiment [5] and in experiment [6] was inactive.
As for `NC(=O)C(F)(F)C(F)(F)C(F)(F)F`, the compound was classed as inactive in experiment [8], in experiment [2], in experiment [3], in experiment [4], in experiment [5] and in experiment [6].
Turning to `OCCCC(F)(F)C(F)(F)C(F)(F)C(F)(F)C(F)(F)C(F)(F)C(F)(F)C(F)(F)F`, the AC50 in experiment [8] is 23.8 µM (active); in experiment [2], 27.4 µM (active) and 50.6 µM (active); in experiment [3], 46.9 µM (active) and 39.5 µM (active); in experiment [4] it was 20.8 µM (active) and 31.7 µM (active); in experiment [5] it was 45.5 µM (active) and 46.7 µM (active); in experiment [6], 19.4 µM (active) and 43.2 µM (active). For the same compound, the outcome in experiment [1] was inactive.
In the case of `OCC(F)(F)C(F)(F)C(F)(F)C(F)(F)C(F)(F)C(F)(F)CO`, the compound was classed as inactive in experiment [8], in experiment [2], in experiment [3], in experiment [4], in experiment [5] and in experiment [6].
Turning to `CC1=CC2C3C=CC(C3)C2C1C` (stereo unspecified), the compound was called inactive in experiment [8], in experiment [2], in experiment [3], in experiment [4], in experiment [5] and in experiment [6].
In the case of `OCCCCC(F)(F)C(F)(F)C(F)(F)C(F)(F)F`, the compound was called inactive in experiment [8], in experiment [2], in experiment [3], in experiment [4], in experiment [5] and in experiment [6].
Regarding `Oc1ccc(C2(c3ccc(O)c(C4CCCCC4)c3)CCCCC2)cc1C1CCCCC1`, the outcome in experiment [1] was inactive.
Consider `Nc1cc([N+](=O)[O-])cc(Cl)c1O`, for which the compound was classed as inactive in experiment [8], in experiment [2], in experiment [3], in experiment [4], in experiment [5] and in experiment [6].
Consider `CN(C(=O)C(F)(F)C(F)(F)C(F)(F)F)[Si](C)(C)C`, for which the outcome in experiment [8], in experiment [1], in experiment [2], in experiment [3], in experiment [4] and in experiment [5] was inactive. Also, the outcome in experiment [6] was inactive.
For the compound `O=C(F)C1(F)C(F)(F)C(F)(F)C(F)(F)C(F)(F)C1(F)F`, the outcome in experiment [2], in experiment [3], in experiment [4], in experiment [5] and in experiment [6] was inactive.
`C=CC(=O)OCCC(F)(F)C(F)(F)C(F)(F)C(F)(F)F`: the compound was called inactive in experiment [8], in experiment [3], in experiment [4], in experiment [5] and in experiment [6]. Besides, in experiment [2], the AC50 was 33.7 µM (active) and 30 µM (active).
For `CCN(CC)c1ccc(N=Nc2ccccc2)cc1`, the compound was classed as inactive in experiment [8], in experiment [1] and in experiment [2]. Also, the AC50 in experiment [3] was 20 µM (active); in experiment [4] it was 30.6 µM (active); in experiment [5], 13.2 µM (active); in experiment [6] it was 11.5 µM (active).
Take `OCC(O)CC(F)(F)C(F)(F)C(F)(F)C(F)(F)F` (stereo unspecified): the compound was classed as inactive in experiment [8], in experiment [2], in experiment [3], in experiment [4], in experiment [5] and in experiment [6].
With `FC(F)(F)C(F)(F)C(F)(F)C(F)(F)C(F)(F)C(F)(F)C(F)(F)CCI`, the result in experiment [8], in experiment [1], in experiment [2], in experiment [3], in experiment [4] and in experiment [5] was inactive. Moreover, the result in experiment [6] was inactive.
As for `OCC(F)(F)C(F)(F)C(F)(F)C(F)(F)C(F)(F)C(F)(F)C(F)(F)C(F)(F)CO`, the result in experiment [2], in experiment [3], in experiment [4], in experiment [5] and in experiment [6] was inactive. Also, the AC50 in experiment [3] and in experiment [6] was 30 µM (active) each time.
As to `CCCCCCCC/C=C\CCCCCCCC(=O)OCC(O)CO` (stereo unspecified), the outcome in experiment [1] was inactive.
As for `OC(O)C(F)(F)C(F)(F)F`, the result in experiment [8], in experiment [2], in experiment [3], in experiment [4], in experiment [5] and in experiment [6] was inactive.
For the compound `O=C1OC(=O)c2ccc3c4c(ccc1c24)C(=O)OC3=O`, the compound was called inactive in experiment [1].
The same measure, in the same setting: to `CCC(Cc1c(I)cc(I)c(N)c1I)C(=O)O` (stereo unspecified) belongs “inactive”.
On to `OCCCc1cccnc1`, for which the compound was classed as inactive in experiment [7] and in experiment [1].
